These results are taken from PubChem BioAssay AID1063 (University of Pittsburgh Molecular Library Screening Center, 2008).

About 18,000 (9%) of roughly 200,000 compounds were called active. This is one part of a sample in which actives are shown more often than they occur. Unmarked numbers belong to inactive results. Cut-off read from the data, not from the text of the source: active = inhibition above about 50%; inactive = the rest.

A short description of the assay: antileishmanial activity against promastigotes – primary screen (AID 1063).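 Note: promastigotes grown with compound for 44 hours at 28 °C.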 The settings on record: Leishmania major promastigotes, resazurin fluorescence viability; at 10 µM; active compounds read high. (In general: Alamar Blue is a resazurin reagent that responds to reducing activity.)
Broadly, the inhibition is the relative decrease from the control value, in per cent. For the molecule `CC1CN(CCOc2ccccc2[N+](=O)[O-])CC(C)O1` (centres undefined), the inhibition is 8.57%.

Consider `O=C1CN(C(=O)COC(=O)c2cnc(Cl)c(Cl)c2)c2ccccc2N1`, for which the inhibition is -5.42%.

Regarding `CCc1ccc(-n2c(SCc3cc(=O)n4cc(Br)ccc4n3)nc3[nH]ncc3c2=O)cc1`, the inhibition was 56.9% (active).

Take `Cc1nc(S(=O)(=O)c2ccc(Br)cc2)nc2c1CCC2`: the inhibition was -6.99%.

With `Cc1ccc(S(=O)(=O)c2ccc(Oc3ccccc3)cc2)cc1`, the inhibition was -3.38%.

With `CN1/C(=C\C(=O)c2oc3ccccc3c2N)C(C)(C)c2ccccc21`, the inhibition was 5.73%.

Regarding `CN(C)S(=O)(=O)c1ccc(NC(=O)N2CCOCC2)cc1`, the inhibition was -2.72%.

As to `O=C(Nc1ccnc(-c2ccncc2)n1)c1cccs1`, the inhibition was 1.21%.

For `C/C(=N\NC(=S)NCc1ccccc1)c1ccc(Cl)cc1`, the inhibition is 1.34%.

As to `O=C(CCCCn1c(=O)[nH]c2ccccc2c1=O)NCc1ccc2c(c1)OCO2`, the inhibition is 4.03%.

Regarding `O=C(Cc1c(F)cccc1Cl)Nc1ncc([N+](=O)[O-])s1`, the inhibition was 15.8%.

Turning to `CC(NC(=O)Nc1ccc2c(c1)OCO2)c1ccncc1` (centres undefined), the inhibition was -3.06%.

Regarding `CCOC(=O)CNC(=O)N1c2ccccc2Sc2ccccc21`, the inhibition is 3.23%.

`CN(CCC1CCOCC1)Cc1cn[nH]c1-c1ccc(-c2ccccc2)cc1`: the inhibition is 66.8% (active).

As for `O=C(NCCc1ccc(F)cc1)c1n[nH]c2ccccc12`, the inhibition was 3.08%.

For the molecule `Cc1ccc(N(C(=O)c2ccc(CN3CCOCC3)o2)C(C(=O)NCCC(C)C)c2cccs2)c(C)c1` (centres undefined), the inhibition was 90.9% (active).

Turning to `CC(C)C(O)C1CCN(Cc2nc(Cc3ccccc3Cl)no2)CC1` (centres undefined), the inhibition was 1.45%.

As to `CC(C)CCN1CCN(Cc2cn[nH]c2C2CCCCC2)CC1CCO` (centres undefined), the inhibition is 24.3%.

With `Fc1cccc(CSc2nnc3ccc(-c4ccncc4)nn23)c1`, the inhibition was 10.7%.

Take `CCOc1ccc(CCNC(=O)C2=C(C)C(=O)OC23CCC(C)CC3)cc1OCC` (centres undefined): the inhibition was 5.17%.

For `CC(c1ccco1)N(C(=O)c1ccc(S(=O)(=O)N2CCCCC2)cc1)c1ccccn1` (centres undefined), the inhibition was 89.7% (active).

Consider `CC(C)Cn1c(N)c(C(=O)COC(=O)CN2C(=O)C3CC=CCC3C2=O)c(=O)n(C)c1=O` (centres undefined), for which the inhibition was 0.69%.

Consider `COc1ccc(-c2csc(Nc3ccc(O)cc3)n2)cc1`, for which the inhibition is 23%.

For the molecule `Cc1cc2cc(CN(Cc3cccs3)Cc3nnnn3CC3CCCO3)c(=O)[nH]c2cc1C` (centres undefined), the inhibition was 21.2%.

On to `CC(OC(=O)CN1C(=O)C2CCCCC2C1=O)C(=O)Nc1ncc(Cl)cc1Cl` (centres undefined), for which the inhibition was -6.88%.

Turning to `S=C(NCCc1ccccc1)N1CCn2cccc2C1c1ccncc1` (centres undefined), the inhibition was 81.9% (active).

For the molecule `COc1ccc(C(=O)Nc2nc(-c3ccc(S(=O)(=O)N4CCOCC4)cc3)cs2)cc1`, the inhibition was 80.4% (active).

For the molecule `Cc1cccc(C)c1NC(=O)c1ccc(CN2CCc3ccccc3C2)cc1`, the inhibition is 73.9% (active).

Take `O=C(COc1ccccc1F)NC1CC1`: the inhibition was -1.88%.

Regarding `Cc1cc(C)c2c(n1)nn1c(N3CCOCC3)cc(C)nc21`, the inhibition is 4.53%.

For the molecule `Cn1cc(-c2ccccc2)cc(C#N)c1=O`, the inhibition was -20%.

Take `CNC(=O)/C(C#N)=C/c1c(F)cccc1Cl`: the inhibition was 99.2% (active).

Take `Cc1noc(C)c1CCC(=O)O`: the inhibition was -0.11%.

As to `Cc1cc(C)n2nc(C(=O)N(C)C(c3ccccc3)c3ccccc3)nc2n1`, the inhibition is 0.1%.

As to `CCCCNS(=O)(=O)c1ccc2nc(SCC(=O)Nc3cc(C)cc(C)c3)[nH]c2c1`, the inhibition was -3.48%.

Turning to `CCC(C)NC(=O)/C=C/c1ccc(S(=O)(=O)NCc2ccco2)cc1` (centres undefined), the inhibition was 9.36%.

Regarding `COc1cc(C)c(S(=O)(=O)N2CCOCC2)c(C)c1C`, the inhibition is -1.23%.

Regarding `CN(C)CCCN(C(=O)COc1ccccc1)c1nc2c(Cl)cccc2s1`, the inhibition is 1.9%.

As for `O=C1N(c2ccc(Cl)cc2)C(c2ccc(Cl)cc2)N2CCCN12` (centres undefined), the inhibition is -2.86%.

Regarding `COC(=O)c1ccc(CSc2nnc(N)s2)o1`, the inhibition was -5.93%.

For the molecule `Cc1ccc(C)n1C(Cc1ccccc1)C(=O)O` (centres undefined), the inhibition is -7.64%.

Take `CC(=O)Nc1ccc(Nc2nc3c(S(=O)(=O)c4ccc(C)c(C)c4)nnn3c3ccccc23)cc1`: the inhibition was 3.4%.

As for `CC(=O)NC1C(Oc2ccc(C)cc2)OC2COC(c3ccco3)OC2C1O` (centres undefined), the inhibition is 54.2% (active).

Consider `CCOC(=O)c1c(C2CC2)csc1NC(=O)CSCc1c(C)noc1C`, for which the inhibition was 100% (active).

In the case of `COc1ccc(NC(=O)c2sc(N)nc2-c2ccccc2)cc1`, the inhibition is 2.6%.

As to `COCCCNC(=O)/C=C/c1ccc(OCc2c(F)cccc2Cl)cc1`, the inhibition is 16%.

Regarding `Cc1ccccc1C(OCCN(C)C)C1CCCCC1` (centres undefined), the inhibition was 18.1%.

For the molecule `COc1ccc(-c2cc3nc(C)c(CCC(=O)NC(C)CCc4ccco4)c(C)n3n2)c(OC)c1` (centres undefined), the inhibition is 100% (active).

As to `CCN(CC(=O)NCc1cccs1)S(=O)(=O)c1ccc(NC(C)=O)cc1`, the inhibition is -3.41%.

Regarding `CC1CCC(C(C)C)C(=O)/C1=C\c1ccc(NC(=O)CCC(=O)O)cc1` (centres undefined), the inhibition is 4.09%.

For the molecule `Cc1ccc(F)cc1NC(=O)Cc1nn(C)c(=O)c2ccccc12`, the inhibition is -5.08%.

For `S=c1nc(C23CC4CC(CC(C4)C2)C3)nc2sccn12`, the inhibition is -2.7%.

With `COc1ccc(NC(=O)c2c(C)oc3c2CCCC3)cc1`, the inhibition was -5.6%.

On to `Cc1ccc(NC(=O)CN2CCCCC2)c2c1CC(C)(C)O2`, for which the inhibition was 3.82%.

Regarding `CCC(CC)NC(=O)/C=C/c1cccc([N+](=O)[O-])c1`, the inhibition is 44.7%.

On to `OCC1(CCc2ccccc2)CCN(Cc2ccc3nsnc3c2)CC1`, for which the inhibition was 88.2% (active).

Regarding `Cc1ccc(N(C(=O)c2sc(C)nc2C)C(C(=O)NC(C)(C)C)c2ccncc2)cc1` (centres undefined), the inhibition is -0.8%.

In the case of `Cc1ccc(NC(=O)OCc2cncs2)cc1`, the inhibition was -5.83%.

Take `Cc1ccc(C(=O)N2CCCCCC2)cc1Br`: the inhibition was 1.69%.

On to `CCOC(=O)c1sc(C)c2c1NC(C)(c1cccc3ccccc13)NC2=O` (centres undefined), for which the inhibition is 97.3% (active).

Take `O=C(NCCOCc1ccc(Cl)cc1)c1ncn[nH]1`: the inhibition was 24.4%.

Turning to `COc1ccc2occ(C(=O)c3ccc(N=C(C)N(C)C)cc3)c2c1`, the inhibition was 100% (active).

With `O=C(CC12CC3CC(CC(C3)C1)C2)NCc1ccco1`, the inhibition is -4.33%.

`O=C(N/N=C\c1ccc(Br)cc1)c1ccc(Cn2cccn2)o1`: the inhibition was 1.72%.

Take `CN(C)c1ccnc(Nc2ccc(F)cc2)c1C#N`: the inhibition was -2.28%.

Regarding `COC(=O)C(NS(=O)(=O)c1ccc(F)cc1)c1ccccc1` (centres undefined), the inhibition is -1.84%.

Regarding `O=C(C1CCCO1)N(c1ccc(F)cc1)C1C=CS(=O)(=O)C1` (centres undefined), the inhibition was -5.34%.

Turning to `COc1ccc(C2CC(c3ccccc3)=NN2C(=O)COC(=O)COc2ccccc2)cc1` (centres undefined), the inhibition was 2.56%.

In the case of `CCN(CC)CCN(C(=O)c1ccc(N2C(=O)CCC2=O)cc1)c1nc2cc3c(cc2s1)OCO3`, the inhibition was 4.38%.
